Sampled rows, rich in hits. Any-hit rate of the full collection: about 1.7%.
LYPLA2 inh: LYPLA2 inhibitors, primary screen, counter-screen for PME1 inhibitor project, biochemical, fluorescence polarization, FP-Rh probe ABPP; Acyl-protein thioesterase 2 (Homo sapiens), O95372; recombinant LYPLA2; inhibition, % at 5.9 µM; 0.38% of 320,000 active; AID 2177, 2009;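 active = inhibition above the screen-wide mean plus 3 SD, limit set per campaign, cut at about 26% in these data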;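 note: 0% = LYPLA2 with DMSO and 100% = wells lacking LYPLA2 enzyme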
Target sequence (O95372 whole entry, looked up): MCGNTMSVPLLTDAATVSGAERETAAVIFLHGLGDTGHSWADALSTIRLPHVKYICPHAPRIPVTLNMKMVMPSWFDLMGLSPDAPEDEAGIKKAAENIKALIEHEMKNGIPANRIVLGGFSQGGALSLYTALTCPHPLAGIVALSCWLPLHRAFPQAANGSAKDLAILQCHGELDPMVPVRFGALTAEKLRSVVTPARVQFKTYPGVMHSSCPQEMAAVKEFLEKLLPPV
LYPLA1 inh: LYPLA1 inhibitors, primary screen, counter-screen for PME1 inhibitor project, biochemical, fluorescence polarization, FP-Rh probe ABPP. Acyl-protein thioesterase 1 (Homo sapiens), O75608. recombinant LYPLA1. inhibition, % at 5.9 µM. 0.16% of 320,000 active. AID 2174, 2009;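 active = inhibition above the mean of all tested compounds plus 3 SD, set per campaign, cut at about 14% in these data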;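 note: inhibitors block serine hydrolase probe labeling of LYPLA1 so polarization falls; 0% = enzyme with DMSO and 100% = wells lacking LYPLA1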
Target sequence (O75608 whole entry, looked up): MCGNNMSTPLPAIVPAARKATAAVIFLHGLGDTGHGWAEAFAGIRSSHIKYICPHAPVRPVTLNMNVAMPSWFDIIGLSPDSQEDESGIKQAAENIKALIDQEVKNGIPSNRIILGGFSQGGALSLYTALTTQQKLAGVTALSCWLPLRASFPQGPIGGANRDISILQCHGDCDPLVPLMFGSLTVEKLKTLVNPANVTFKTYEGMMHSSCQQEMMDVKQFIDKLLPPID
p97 inhibitor: inhibitors of human p97 ATPase, primary screen, biochemical. Transitional endoplasmic reticulum ATPase (Homo sapiens), P55072. inhibition, % at 8 µM. recombinant p97 ATPase, Kinase-Glo ATP luminescence, 3 h. 0.42% of 220,000 active; in the data active = inhibition above about 15%;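 note: 0% = DMSO vehicle and 100% = wells lacking enzyme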
Hck-Nef inh: inhibitors of Nef-activated human Hck kinase, primary screen, biochemical, Z-Lyte FRET, 384-well, Hck-YEEI | Recombinant Hck-YEEI plus Nef, Z-Lyte FRET kinase assay | inhibition, % at 20 µM | 0.68% of 220,000 active;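 active = Hck-Nef kinase inhibition above about 50%, limit read from the data; inactive = inhibition below that limit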;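 note: 0% = DMSO with Hck plus Nef and 100% = Hck alone without Nef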
Rin1-Abl PPI inh: inhibitors of Rin1-Abl protein binding, primary screen, biochemical, TR-FRET | 0.4% of 360,000 active | Tyrosine-protein kinase ABL1 (Homo sapiens) + Ras and Rab interactor 1 (Homo sapiens), … | inhibition, % at 7.35 µM; in the data active = inhibition above about 5%, passing the limit was not always enough
PREPL inh: PREPL enzyme inhibitors, primary screen, biochemical, fluorescence polarization. 0.68% of 320,000 active. AID 2751, 2010. recombinant PREPL, fluorescence polarization activity-based probe. inhibition, % at 5.96 µM. Prolyl endopeptidase-like (Homo sapiens), Q4J6C6; in the data active = inhibition above about 43%;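 note: 0% = enzyme with DMSO and 100% = wells lacking enzyme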
Hck-Nef confirm: retest of Hck:Nef kinase inhibitor hits, confirmation, biochemical, Z-Lyte FRET, 384-well, p-Tyr peptide counterscreen. Recombinant Hck-YEEI:Nef, Z-Lyte FRET kinase assay. shares compounds with Hck-Nef inh. AID 463188, 2010. calls only at 10 µM. 28% of 1,300 active;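 active = average inhibition of at least 50%, with Z-scores no higher than 3 in both the phospho-tyrosine peptide and fluorescence counterscreens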
Numbers without * were called inactive; i = inactive; nt = not tested or not shown; + = active, no number.

SMILES | LYPLA2 inh | LYPLA1 inh | p97 inhibitor | Hck-Nef inh | Rin1-Abl PPI inh | PREPL inh | Hck-Nef confirm
CC1CCCC(C)N1CCOc1cc(N)ccc1C#N (stereo not given) | nt | nt | nt | nt | -1 | nt | nt
O=C(Nc1cc(S(=O)(=O)N2CCCC2)ccc1OCC(F)(F)F)c1ccncc1 | nt | nt | nt | nt | 3 | nt | nt
CSc1ccc(/C=N/S(=O)(=O)c2ccccc2)cc1 | -3 | 5 | nt | nt | 0 | 2 | nt
O=C(c1c[nH]c(C(=O)C(Cl)(Cl)Cl)c1)c1ccccc1Br | -6 | -5 | 5 | 79* | 6 | 0 | i
CC(C)C[C@H](CO)Nc1nc(Nc2cccc(Cl)c2)c2ncn(C(C)C)c2n1 | -5 | -2 | nt | 106* | 6 | 15 | +
Cc1ccc(CN2CCN(Cc3cnc(N4CCOCC4)s3)CC2CCO)o1 (stereo not given) | 0 | 0 | 4 | 61* | 0 | -1 | i
O=S(=O)(NCc1ccccc1)c1ccc(Cl)c(S(=O)(=O)NCc2ccccc2)c1 | -6 | -1 | 3 | 1 | -1 | -2 | nt
Cc1cn(C2CC(O)C(CO)O2)c(=O)n(Cc2ccccc2)c1=O (stereo not given) | nt | nt | nt | nt | -2 | nt | nt
Oc1cc2c(cc1C(c1ccc(Br)cc1)N1CCCC1)OCO2 (stereo not given) | nt | nt | 2 | 73* | 0 | nt | i
Cc1cc(COc2ccccc2)oc1C(=O)O | 8 | 1 | nt | nt | -2 | 1 | nt
O=C(Cc1ccccc1)NNc1c2ccccc2nc2ccccc12 | 1 | -3 | 5 | 5 | -3 | 2 | nt
CCC(=O)Oc1ccc2c(C)c(Cl)c(=O)oc2c1 | 0 | -2 | 4 | 109* | 0 | 1 | nt
CCCCCCc1cc2cc(/C(N)=N/NC(=O)c3ccncc3)c(=O)oc2cc1O | -3 | -1 | nt | nt | 2 | 9 | nt
COCCn1c(-c2ccco2)nc2nc3ccccc3nc21 | -8 | 0 | 3 | 120* | -3 | 4 | nt
CCN1C(=O)/C(=C\c2cn(-c3ccccc3)nc2-c2cccnc2)SC1=S | nt | nt | 1 | 60* | -2 | nt | i
Cc1ccc2oc(=O)n(CCOc3ccccc3)c2c1 | 8 | -2 | -2 | 19 | 0 | 15 | nt
COc1ccccc1C(=O)N1[C@@H](C(C)C)COc2cc(Br)ccc2S1(=O)=O | nt | nt | nt | nt | 4 | nt | nt
Cc1cccn2c(=O)c3cc(C#N)c(=NC(=O)c4cccs4)n(CCCOC(C)C)c3nc12 | -2 | 1 | 1 | 106* | -4 | 1 | i
Cc1nn(C)c(C)c1NC(=O)CSc1nc(-c2ccccc2Cl)nc2c1cnn2-c1ccccc1 | -7 | -4 | -8 | 83* | -5 | -7 | i
COc1ccc(CN2CCN(C(=O)c3ccco3)CC2)cc1OCc1ccccc1 | 10 | 1 | -5 | 1 | 2 | 22 | nt
C/C(CC(=O)Nc1ccc(N(C)C)cc1)=N\NC(=O)c1ccccn1 | -10 | -3 | 1 | 0 | -1 | 7 | nt
COc1ccc2nc(C)cc(SCC(=O)Nc3c(C)cc(C)cc3C)c2c1 | 4 | 2 | 3 | 51* | 2 | 22 | i
COc1ccc2c(c1)c1c(c(=O)n(-c3ccc(C)cc3)c(=O)n1CC(=O)NCC1CCCO1)n2C (stereo not given) | nt | nt | nt | nt | -1 | nt | nt
COc1ccc(N=Nc2c(C)[nH][nH]c2=O)cc1 | 0 | 4 | -2 | 60* | -8 | 13 | i
Cc1cccn2c(=O)c3cc(C(=O)NCc4cccnc4)c(=N)n(C(C)C)c3nc12 | -3 | -1 | 3 | 161* | -2 | 21 | nt
SMILES | LYPLA2 inh | LYPLA1 inh | p97 inhibitor | Hck-Nef inh | Rin1-Abl PPI inh | PREPL inh | Hck-Nef confirm
CC1=CC(=O)c2c(O)ccc(O)c2C1=O | 25 | -4 | 14 | 60* | nt | 35 | +
Oc1cc(Nc2cccnc2)cc2cccnc12 | nt | nt | nt | nt | 2 | 29 | nt
O=C(Nc1c2ccccc2nc2ccccc12)C(Cl)(Cl)Cl | 6 | -1 | 3 | 71* | -11 | 0 | i
Cc1ccc(CNc2ncccc2-c2nc3cc(Cl)ccc3o2)cc1 | -5 | -3 | -5 | 66* | -2 | -10 | +
COc1ccc(-c2cc(=O)c3c(O)c(OC)c(O)cc3o2)cc1 | 5 | 3 | -1 | 67* | 1 | -23 | i
CCCCCCn1ccc(=N)cc1 | -3 | 1 | 1 | 0 | 3 | -10 | nt
Cc1csc(SCC(=O)Nc2cc(S(=O)(=O)N(C)C)ccc2C)n1 | 1 | 3 | nt | nt | 2 | -4 | nt
COc1ccc(-c2ccc(/C=N/NC(=O)Cc3nnc(N)s3)o2)cc1Cl | -7 | -6 | 10 | 79* | -2 | 16 | i
CCOC(=O)c1cc2ccc(OC(=O)c3ccco3)cc2oc1=O | 3 | 2 | 1 | 136* | -4 | 14 | nt
O=c1[nH]c(/C(Cl)=C/c2cccc(C(F)(F)F)c2)nc2cc(Cl)ccc12 | 4 | 0 | 2 | 2 | -1 | 1 | nt
COc1ccc(NC(=O)c2nc[nH]c2C(=O)N[C@@H](C)C(=O)OC(C)(C)C)cc1 | 4 | 2 | nt | 53* | 1 | 17 | i
COc1ccc2c(c1)c(C(=O)CN1CCOCC1)c(C)n2C | 3 | 0 | -4 | -1 | -2 | 1 | nt
O=C(N/N=C/c1cccc([N+](=O)[O-])c1)c1ccccc1-n1cccc1 | -4 | 1 | -1 | 58* | -3 | -11 | i
O=C(Nc1nc2ccsc2c(=O)s1)c1ccco1 | 2 | -1 | 6 | 65* | -2 | 0 | i
CC(C)C1Cc2[nH]c(=O)c(C(=O)O)cc2CO1 (stereo not given) | 6 | 0 | -6 | 75* | -2 | 6 | i
CC(C)n1cnc2cc(NCc3ccco3)ccc21 | 2 | 2 | 2 | 79* | -2 | 14 | i
COc1ccc(-n2ccn3c(CCC(=O)N4CCN(c5cccc(C)c5C)CC4)nnc3c2=O)cc1 | 2 | -1 | nt | nt | 1 | 21 | nt

Screening data deposited in PubChem by several laboratories.
